About 83,000 compounds went through this panel and 20% of them were active in at least one assay; those are over-represented in the sample as a whole.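 Plates (96-well) were seeded with cells, treated with compound at one concentration, and incubated for 48 hours before percent growth was determined.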 The source made the active and inactive calls. The calls were made as follows: active = growth percent below 10; inactive = the rest.
Tests used:
Experiment in all cases: NCI-60 one-dose screen, 48 h (100 = growth as untreated, 0 = no growth, -100 = all killed)
Settings in all cases: 10 µM unless noted
SK-MEL-2 melanoma = tested on: SK-MEL-2 melanoma
SN12C renal = tested on: SN12C renal
UO-31 renal = tested on: UO-31 renal
TK-10 renal = tested on: TK-10 renal
ACHN renal = tested on: ACHN renal
CAKI-1 renal = tested on: CAKI-1 renal
A498 renal = tested on: A498 renal
CCRF-CEM leukemia = tested on: CCRF-CEM leukemia
RPMI-8226 leukemia = tested on: RPMI-8226 leukemia
OVCAR-8 ovarian = tested on: OVCAR-8 ovarian
OVCAR-5 ovarian = tested on: OVCAR-5 ovarian
OVCAR-4 ovarian = tested on: OVCAR-4 ovarian
SK-OV-3 ovarian = tested on: SK-OV-3 ovarian
IGROV1 ovarian = tested on: IGROV1 ovarian
OVCAR-3 ovarian = tested on: OVCAR-3 ovarian
HS 578T breast = tested on: HS 578T breast
NCI/ADR-RES ovarian = tested on: NCI/ADR-RES ovarian
MOLT-4 leukemia = tested on: MOLT-4 leukemia
SR leukemia = tested on: SR leukemia

Measured: growth

CN(C)CC#Cc1ccc2ncc(C#N)c(Nc3ccc(F)c(Cl)c3)c2c1
active: A498 renal -11.8% | IGROV1 ovarian 3.51%
inactive: SK-MEL-2 melanoma 38.3% | SN12C renal 35.4% | UO-31 renal 18% | TK-10 renal 27.1% | ACHN renal 10.5% | CAKI-1 renal 17.1% | CCRF-CEM leukemia 81.7% | RPMI-8226 leukemia 50.3% | OVCAR-8 ovarian 45.2% | OVCAR-5 ovarian 54.8% | OVCAR-4 ovarian 38.1% | SK-OV-3 ovarian 17.4% | OVCAR-3 ovarian 54.9% | HS 578T breast 52.1% | NCI/ADR-RES ovarian 42.9%

O=C(O)CCC/C=C\C[C@H]1C=CC(=O)/C1=C/C[C@@H](O)CCc1cccc(C(F)(F)F)c1
active: SK-MEL-2 melanoma -6.24% | SN12C renal -24.7% | UO-31 renal -88.4% | ACHN renal -70.3% | A498 renal -12% | CCRF-CEM leukemia 4.1% | MOLT-4 leukemia -8.07% | SR leukemia -7.7% | OVCAR-5 ovarian 8.7% | OVCAR-3 ovarian -36.1% | NCI/ADR-RES ovarian 5.22%
inactive: TK-10 renal 11.1% | CAKI-1 renal 12.6% | OVCAR-8 ovarian 10.3% | OVCAR-4 ovarian 32.8% | SK-OV-3 ovarian 44.3% | HS 578T breast 37.6%

Cc1ncc(C(=O)Nc2ccc(CN3CCN(C)CC3)c(C(F)(F)F)c2)cc1C#Cc1ccc(N)nc1
active: SK-MEL-2 melanoma -55% | SN12C renal 2.89% | UO-31 renal -27% | TK-10 renal -28.2% | ACHN renal -20% | CAKI-1 renal -71.1% | A498 renal -64.1% | RPMI-8226 leukemia 1.1% | IGROV1 ovarian -25% | HS 578T breast -20% | NCI/ADR-RES ovarian 9.79%
inactive: CCRF-CEM leukemia 18.6% | MOLT-4 leukemia 25.9% | OVCAR-8 ovarian 19.8% | OVCAR-5 ovarian 10.4% | OVCAR-4 ovarian 12% | SK-OV-3 ovarian 16.7% | OVCAR-3 ovarian 18.6%

CN1CCN(c2ccc(-c3cc4c(Nc5ccc(F)c(Cl)c5)ncnn4c3)cn2)CC1
active: RPMI-8226 leukemia 3.77%
inactive: SK-MEL-2 melanoma 109% | SN12C renal 90.5% | UO-31 renal 88.2% | TK-10 renal 76.7% | ACHN renal 82.6% | CAKI-1 renal 96.3% | A498 renal 86.7% | CCRF-CEM leukemia 42.9% | MOLT-4 leukemia 93.6% | OVCAR-8 ovarian 77.1% | OVCAR-5 ovarian 97.8% | OVCAR-4 ovarian 88.4% | SK-OV-3 ovarian 110% | IGROV1 ovarian 89.5% | OVCAR-3 ovarian 98.6% | HS 578T breast 76.9% | NCI/ADR-RES ovarian 83.6%

O=C1NC(=O)C(Cn2cnc3ccccc32)N1 (stereo not drawn)
inactive: SK-MEL-2 melanoma 107% | SN12C renal 98.6% | UO-31 renal 92.6% | TK-10 renal 99.6% | ACHN renal 99.8% | CAKI-1 renal 101% | A498 renal 76.6% | CCRF-CEM leukemia 102% | MOLT-4 leukemia 99.6% | RPMI-8226 leukemia 99.5% | OVCAR-8 ovarian 106% | OVCAR-5 ovarian 110% | OVCAR-4 ovarian 105% | SK-OV-3 ovarian 101% | IGROV1 ovarian 105% | OVCAR-3 ovarian 103% | HS 578T breast 107% | NCI/ADR-RES ovarian 101%

Cc1ccc(-c2nc(N3CCN(CC(=O)Nc4ccc(Cl)c(C(F)(F)F)c4)CC3)c3ccccc3n2)cc1
inactive: SK-MEL-2 melanoma 110% | SN12C renal 94.6% | UO-31 renal 65.6% | TK-10 renal 101% | ACHN renal 95% | CAKI-1 renal 80.2% | A498 renal 74.6% | CCRF-CEM leukemia 89.5% | SR leukemia 87.2% | OVCAR-8 ovarian 88.9% | OVCAR-5 ovarian 89.9% | OVCAR-4 ovarian 102% | SK-OV-3 ovarian 84.7% | IGROV1 ovarian 99.8% | OVCAR-3 ovarian 102% | HS 578T breast 97.2% | NCI/ADR-RES ovarian 86.5%

COc1ccc2c(c1)c(-c1ccc(-c3cn(C)c4ccc(OC)cc34)o1)cn2C
inactive: SK-MEL-2 melanoma 45% | SN12C renal 75.8% | TK-10 renal 83.3% | ACHN renal 36.3% | CAKI-1 renal 37.2% | A498 renal 85.3% | CCRF-CEM leukemia 61.8% | MOLT-4 leukemia 63.5% | OVCAR-8 ovarian 39.4% | OVCAR-5 ovarian 36.8% | SK-OV-3 ovarian 93.4% | IGROV1 ovarian 70.2% | OVCAR-3 ovarian 23.2% | NCI/ADR-RES ovarian 38.7%
active: UO-31 renal -8.28% | OVCAR-4 ovarian -42.3% | HS 578T breast -31.2%

COc1ccc(C(=S)N2CCN(c3cccc(C)c3)CC2)cc1OC
active: NCI/ADR-RES ovarian 5.68%
inactive: SK-MEL-2 melanoma 34% | SN12C renal 75% | UO-31 renal 76% | TK-10 renal 92.7% | ACHN renal 79.7% | CAKI-1 renal 62.5% | A498 renal 86.4% | CCRF-CEM leukemia 74% | MOLT-4 leukemia 54.8% | RPMI-8226 leukemia 80% | OVCAR-8 ovarian 76.6% | OVCAR-5 ovarian 93.4% | OVCAR-4 ovarian 103% | SK-OV-3 ovarian 88.5% | IGROV1 ovarian 42.4% | OVCAR-3 ovarian 41.1% | HS 578T breast 103%

COc1ccc(-c2nc3sc(-c4ccc(Cl)cc4)cn3n2)cc1
inactive: SK-MEL-2 melanoma 106% | CCRF-CEM leukemia 69.5% | MOLT-4 leukemia 82.6% | SR leukemia 51.1% | RPMI-8226 leukemia 44.9% | OVCAR-5 ovarian 52% | SK-OV-3 ovarian 49.5% | OVCAR-3 ovarian 24.7% | HS 578T breast 27% | NCI/ADR-RES ovarian 45.6%
active: SN12C renal 5.26% | UO-31 renal -7.46% | TK-10 renal -30.8% | ACHN renal -74% | CAKI-1 renal -3.32% | A498 renal -25.3% | OVCAR-4 ovarian -63.3% | IGROV1 ovarian 7.07%

O=C1/C(=C/c2ccccc2[N+](=O)[O-])Oc2ccc(O)c(O)c21
inactive: SK-MEL-2 melanoma 43.1% | SN12C renal 31.1% | UO-31 renal 28.7% | TK-10 renal 80.4% | ACHN renal 17.7% | CAKI-1 renal 15.1% | A498 renal 65.7% | SR leukemia 36.1% | OVCAR-8 ovarian 25.5% | OVCAR-5 ovarian 48.8% | OVCAR-4 ovarian 47.9% | SK-OV-3 ovarian 93.1% | IGROV1 ovarian 48.5% | OVCAR-3 ovarian 35.1% | HS 578T breast 21.1% | NCI/ADR-RES ovarian 37.6%
active: CCRF-CEM leukemia 8.79%

CCOC(=O)c1c(C)nc2c(c1N)CC(=O)N2Cc1ccc(F)cc1
inactive: SK-MEL-2 melanoma 92.6% | SN12C renal 93.2% | UO-31 renal 88.6% | TK-10 renal 97.3% | ACHN renal 95.7% | A498 renal 64.1% | CCRF-CEM leukemia 85.3% | MOLT-4 leukemia 85% | SR leukemia 99.5% | RPMI-8226 leukemia 80.1% | OVCAR-5 ovarian 103% | OVCAR-4 ovarian 94.7% | SK-OV-3 ovarian 95% | IGROV1 ovarian 104% | OVCAR-3 ovarian 99.5% | HS 578T breast 91.5% | NCI/ADR-RES ovarian 99%

CC(C)(C)NC(=O)C(OC(=O)c1cccc(Cl)c1)c1ccc(Cl)cc1 (stereo not drawn)
inactive: SK-MEL-2 melanoma 96.1% | SN12C renal 101% | UO-31 renal 90.1% | TK-10 renal 93.2% | ACHN renal 107% | A498 renal 83.1% | CCRF-CEM leukemia 103% | SR leukemia 103% | RPMI-8226 leukemia 102% | OVCAR-5 ovarian 94.5% | OVCAR-4 ovarian 105% | SK-OV-3 ovarian 93.1% | IGROV1 ovarian 104% | OVCAR-3 ovarian 103% | HS 578T breast 110% | NCI/ADR-RES ovarian 101%

COc1cccc(-c2nc(-c3ccc(NC(=O)OC(C)C)cc3)[nH]c2-c2ccnc(Br)c2)c1
inactive: SK-MEL-2 melanoma 25.6% | SN12C renal 30.8% | TK-10 renal 48.6% | ACHN renal 14.5% | CAKI-1 renal 28% | CCRF-CEM leukemia 18.3% | MOLT-4 leukemia 10.3% | OVCAR-8 ovarian 27.3% | OVCAR-5 ovarian 53.7% | OVCAR-4 ovarian 32.9% | SK-OV-3 ovarian 33.3% | IGROV1 ovarian 35.5% | OVCAR-3 ovarian 26.2% | NCI/ADR-RES ovarian 27.7%
active: UO-31 renal 9.01% | A498 renal -4.13% | SR leukemia -2.3% | HS 578T breast -17.2%

Cc1cc(-c2cc(C)c(N)cc2C)c(C)cc1N
inactive: SK-MEL-2 melanoma 90.5% | SN12C renal 89.9% | UO-31 renal 78.7% | TK-10 renal 101% | ACHN renal 92.8% | CAKI-1 renal 87.3% | A498 renal 105% | CCRF-CEM leukemia 89.8% | MOLT-4 leukemia 100% | SR leukemia 45.5% | OVCAR-8 ovarian 103% | OVCAR-5 ovarian 97.2% | SK-OV-3 ovarian 95.7% | IGROV1 ovarian 109% | OVCAR-3 ovarian 107% | HS 578T breast 107% | NCI/ADR-RES ovarian 100%
